INHIBITION data for 53 compounds are collected here from ChEMBL document CHEMBL4513216, “Probing the Open Global Health Chemical Diversity Library for Multistage-Active Starting Points for Next-Generation Antimalarials” (ACS Infect Dis, 2020).

The structures appear in SMILES notation. The whole screen tested about 68,000 compounds, of which about 2,700 (4%) showed an effect of 50% or more. What follows is part of a selection rich in strong results, with near analogues and random picks from the rest.

This assay has as its system Plasmodium berghei. Kind of assay: Screen against P. berghei liver stage (PbLuc), transformed with Luciferase, at 2uM. The class given is functional, HepG2. Conditions: tested at 2 uM.
`CCc1cccc(OCC(=O)NC(C)c2nnc3n2CCC3)c1` (stereo not drawn): the INHIBITION was found to be 0.31%.

Consider `CC(C)C1CN(C(=O)c2ccc3nccnc3c2)CCS1` (stereo not drawn), for which the INHIBITION came to 43.29%.

On to `CN1CCN(CC2(O)CCCN(C(=O)Cc3cccc(O)c3)CC2)CC1` (stereo not drawn), for which the INHIBITION was found to be 12.6%.

As for `Cc1nc(C)n(C2CCCN(C(=O)c3ccc(OC(C)C)nc3)C2)n1` (stereo not drawn), the INHIBITION is reported as 3.33%.

For `CCc1ccc(S(=O)(=O)N2Cc3c(CN(C)C)nn(C)c3C2)cc1`, the INHIBITION is listed as 48.09%.

Consider `CSC1=Nc2c(cnn2-c2ccc(Cl)cc2)C2=NCCCN12`, for which the INHIBITION was determined as -4.43%.

Take `O=C(NCc1cccnc1N1CCCC(O)C1)c1ccc2[nH]nnc2c1` (stereo not drawn): the INHIBITION turned out to be 33.13%.

As to `Cc1nn(C)c(C)c1NC(=O)CN1CCCC1c1noc(C(C)C)n1` (stereo not drawn), the INHIBITION is 12.66%.

Take `COc1cc(NCCNC(=O)c2ccc3[nH]ccc3c2)cc(OC)c1`: the INHIBITION is recorded as 57.75%.

Consider `Cc1cc(C(=O)N2CCC(Nc3cccnc3)CC2)c(C)s1`, for which the INHIBITION came to 22.36%.

For the compound `Cc1nc(-c2ccsc2)ccc1C(=O)NC(C)CN1CCOCC1` (stereo not drawn), the INHIBITION is 50.75%.

Regarding `Cn1cc(CN2C[C@@H]3COC[C@]3(CNC(=O)c3ccsc3)C2)cn1`, the INHIBITION is on record as 9.79%.

Regarding `O=C(CN1C=Nc2ccccc2S1(=O)=O)NC1CCCCC1`, the INHIBITION is reported as -4.97%.

As to `O=C1[C@@H]2CCN(C3CCOCC3)C[C@@H]2OCCN1Cc1cccnc1`, the INHIBITION is 4.08%.

Turning to `O=C(Nc1ccc(F)cc1F)N(CCC(F)(F)F)C[C@H](O)CO`, the INHIBITION was 66.83%.

For the compound `Cn1cc(CNC2CCc3ncnn3C2)c(-c2ccncc2)n1` (stereo not drawn), the INHIBITION amounted to 49.88%.

Regarding `Cn1ccnc1CN1CCN(CC(O)c2ccc(F)cc2)CC1` (stereo not drawn), the INHIBITION was -10.66%.

Turning to `Cc1oc(C(=O)O)cc1S(=O)(=O)Nc1cccc(-c2nccs2)c1`, the INHIBITION is 15.39%.

With `O=C(NCC1CC1)C1CN(c2ncccn2)Cc2ccnn2C1` (stereo not drawn), the INHIBITION is given as 64.37%.

Consider `Brc1csc(CNCc2nnc3n2CCC3)c1`, for which the INHIBITION was determined as 26.81%.

For the compound `O=C1CCCC2=Nc3nonc3NC(c3ccc(Cl)cc3Cl)C12` (stereo not drawn), the INHIBITION turned out to be -53.9%.

`CCC1(C)Cc2ccccc2-c2nc(NCCCO)nc(O)c21` (stereo not drawn): the INHIBITION was 44.7%.

Consider `Cc1cnc2c(S(=O)(=O)NCC3CCN(C4CC4)C3)cccc2c1` (stereo not drawn), for which the INHIBITION is recorded as 51.21%.

Consider `CCOC(=O)C(C)Nc1ccc(CCN2CCOCC2)cc1` (stereo not drawn), for which the INHIBITION stood at -48.91%.

`Cc1ccc2c(c1)C1(CCN(C(N)=O)CC1)CN2C(=O)N(C)C`: the INHIBITION came out at -22.42%.

`CCc1[nH]ncc1C(=O)N1CCCC(n2nc(C)nc2C)C1` (stereo not drawn): the INHIBITION was 54.85%.

As for `COCC1CN(C(=O)Cc2cccc(F)c2)Cc2ccnn2C1` (stereo not drawn), the INHIBITION worked out at 13.52%.

As to `O=C(CCc1cc2n(n1)CCN(CCCn1cccc1)C2)N1CCCC1`, the INHIBITION is on record as 5.1%.

`COCc1nc(C2CC2)nn1-c1cc(Cl)ccc1OC`: the INHIBITION turned out to be 52.98%.

For `COCCOc1ncccc1C(=O)N1CCCC1Cn1cc(C)cn1` (stereo not drawn), the INHIBITION amounted to -17.31%.

`O=C(O)c1ccccc1-n1cnc(CN2CCCCCC2)c1`: the INHIBITION was 25.41%.

For the compound `CC1CCN(C(=O)[C@H]2CC[C@@H]3[C@@H](CCN3Cc3nccs3)O2)CC1`, the INHIBITION amounted to 53.46%.

For `Cc1ccccc1-n1c(C)cc(C(=O)N2CCn3c(C)nnc3C2)c1C`, the INHIBITION was found to be -61.5%.

With `CN1CCCN(C(=O)NCCNc2cnccn2)CC1`, the INHIBITION is given as 12.88%.

`CC(C)c1nn(C)c(N(C)C)c1CNCc1ccc2c(c1)OCO2`: the INHIBITION is on record as -41.21%.

Consider `Cc1cc(C)n(CC2CCCCN2CC(=O)N(C)Cc2ccco2)n1` (stereo not drawn), for which the INHIBITION is recorded as 40.82%.

As to `Cc1ncsc1CN1C[C@@H]2COC[C@]2(C(=O)NCc2ccccn2)C1`, the INHIBITION is reported as -0.27%.

In the case of `NC(=O)CCn1ccc(NC(=O)c2ccc(OCC3CC3)cc2)n1`, the INHIBITION is listed as -52.01%.

On to `O=C(NCc1ccc(Cl)s1)NCc1nnc2n1CCCCC2`, for which the INHIBITION turned out to be 15.28%.

For the compound `CCOc1ccc(CNC(=O)c2cnc(OC)nc2)cc1`, the INHIBITION amounted to 58.98%.

Regarding `CCn1c(CC2CCN(C(=O)c3cc(C(C)C)nn3C)CC2)n[nH]c1=O`, the INHIBITION was 32.26%.

Consider `CCN(CCn1cccn1)Cc1nc(-c2ccoc2)oc1C`, for which the INHIBITION was -16.71%.

In the case of `CNC(=O)CN1CCC(c2nn(C)c(=O)n2-c2ccccc2)CC1`, the INHIBITION is listed as 16.93%.

Regarding `Cc1nc(N2CCN(C(=O)C3CCCC3)CC2)c2c(n1)c(C)nn2C`, the INHIBITION amounted to -36.89%.

For `c1cnc(N2CCC3(CC2)CN(CC2CC2)c2ccccc23)nc1`, the INHIBITION was found to be -59.24%.

Turning to `Cc1cccc(C(=O)NCc2ccc(N3CCCCCC3)nc2)n1`, the INHIBITION is reported as -26.87%.

Regarding `CC(C)CN1CCNC(=O)C12CCN(S(=O)(=O)c1ccc(F)cc1)CC2`, the INHIBITION came to 55.66%.

Consider `CC(=O)N1CCC(CCNC(C)c2cc(C)cc(C)c2)CC1` (stereo not drawn), for which the INHIBITION is reported as 8.03%.

Turning to `Cc1cn2c(n1)C(CNCC1=Cc3cc(Cl)ccc3OC1)CCC2` (stereo not drawn), the INHIBITION was 9.21%.

As to `COCc1ncc(CN2CC[C@@](O)(COC)C(C)(C)C2)cn1`, the INHIBITION was -20.75%.

As to `Cc1cccc(-n2ncc3c(=O)n(CCN4CCCCC4)cnc32)c1C`, the INHIBITION is given as -34.12%.

With `CCc1ncc2c(n1)CN(Cc1nnc(C)o1)CC2`, the INHIBITION amounted to 59.18%.

For the compound `Cc1cnc2n(c1=O)CC(C(=O)NCc1ccccc1Cl)CS2` (stereo not drawn), the INHIBITION was 39.58%.
